Data: PubChem BioAssay AID1159580 (chemical genetic matrix, 2015)
Hit rate of the full screen: of about 5,500 compounds, about 2,000 (36%) were called active. Roughly 18% stayed inconclusive and do not appear here. No stated cut-off is given here; in the data, active means normalized growth mostly below about 0.91 (no sharp cut-off); inconclusive means no clear call, values can overlap the other calls; inactive means mostly above about 0.92. The list shows a part of the results.

Assay: chemical genetic growth profiling, strain panel (AID 1159580);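 further: tested at 20 µM; growth read once vehicle control cultures reached saturation at 30 °C; 1 = growth at the plate median or of vehicle wells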
Settings: S. cerevisiae deletion strains, growth OD
[1] = locus YHR030C, strain SLT2, stronger effect = lower value

Measured: normalized growth

c1ccc(-c2ccc(-c3csc(-c4cccnc4)n3)cc2)cc1
inactive: locus YAL013W, strain DEP1, stronger effect = lower value 1.01 | locus YBR229C, strain ROT2, stronger effect = lower value 1.02 | locus YCL061C, strain MRC1, stronger effect = lower value 0.951 | locus YDL101C, strain DUN1, stronger effect = lower value 0.972 | locus YDR150W, strain NUM1, stronger effect = lower value 1 | locus YEL061C, strain CIN8, stronger effect = lower value 1.01 | locus YGR078C, strain PAC10, stronger effect = lower value 0.997 | [1] 1.04 | locus YHR087W, strain rtc3, stronger effect = lower value 1.01 | locus YJL187C, strain SWE1, stronger effect = lower value 0.979 | locus YJR043C, strain POL32, stronger effect = lower value 0.975 | locus YJR075W, strain HOC1, stronger effect = lower value 1.03 | locus YKL190W, strain CNB1, stronger effect = lower value 1.02 | locus YLR039C, strain RIC1, stronger effect = lower value 1.01 | locus YLR058C, strain SHM2 (second series), stronger effect = lower value 1.02 | locus YLR085C, strain ARP6, stronger effect = lower value 0.991 | locus YLR262C, strain YPT6, stronger effect = lower value 1.09 | locus YML094W, strain GIM5, stronger effect = lower value 1 | locus YMR219W, strain ESC1, stronger effect = lower value 1.02 | locus YMR263W, strain SAP30, stronger effect = lower value 0.992 | locus YMR307W, strain GAS1, stronger effect = lower value 0.896 | locus YNL153C, strain GIM3, stronger effect = lower value 0.956 | locus YNL298W, strain CLA4 (second series), stronger effect = lower value 1.04 | locus YNL322C, strain KRE1, stronger effect = lower value 1.03 | locus YNR030W, strain Alg12, stronger effect = lower value 1.01 | locus YOL006C, strain TOP1, stronger effect = lower value 1.08 | locus YPL055C, strain LGE1, stronger effect = lower value 0.944 | locus YPL241C, strain CIN2, stronger effect = lower value 0.979 | locus YPR135W, strain CTF4, stronger effect = lower value 1.08

c1cncc(C2=NCCC2)c1
inactive: [1] 1.02 | locus YHR079C, strain IRE1, stronger effect = lower value 1.01 | locus YJL095W, strain BCK1, stronger effect = lower value 1.02 | locus YJR066W, strain TOR1, stronger effect = lower value 0.938 | locus YLR113W, strain HOG1, stronger effect = lower value 0.905 | locus YNL183C, strain NPR1, stronger effect = lower value 0.952 | locus YOR231W, strain MKK1, stronger effect = lower value 1.01 | locus YPL256C, strain CLN2, stronger effect = lower value 0.99
